High-throughput results: PubChem, several laboratories
SENP7 block: SENP7 protease inhibitors, primary screen, biochemical, luminescence, uHTS; Sentrin-specific protease 7 (Homo sapiens), Q9BQF6; recombinant SENP7, Z-RLRGG-aminoluciferin luminescence, 40 min; inhibition, % at 5 µM; 330,000 tested, 1.5% active;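 active = inhibition above about 50% at the single test dose, limit read from the data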;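 also: plate controls were DMSO with enzyme for no effect and no enzyme buffer wells for full effect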
SENP6 inh: SENP6 protease inhibitors, primary screen, biochemical, luminescence, uHTS. AID 2599, 2010. inhibition, % at 10 µM. 330,000 tested, 1.8% active. Sentrin-specific protease 6 (Homo sapiens), Q9GZR1. Recombinant SENP6 catalytic domain, aminoluciferin luminescence;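 active = inhibition above about 50% at the single tested dose, limit read from the data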;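 also: plate controls were DMSO wells with enzyme for no effect and DMSO wells lacking enzyme for full effect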
Target sequence (Q9GZR1 628-1112 limits assumed): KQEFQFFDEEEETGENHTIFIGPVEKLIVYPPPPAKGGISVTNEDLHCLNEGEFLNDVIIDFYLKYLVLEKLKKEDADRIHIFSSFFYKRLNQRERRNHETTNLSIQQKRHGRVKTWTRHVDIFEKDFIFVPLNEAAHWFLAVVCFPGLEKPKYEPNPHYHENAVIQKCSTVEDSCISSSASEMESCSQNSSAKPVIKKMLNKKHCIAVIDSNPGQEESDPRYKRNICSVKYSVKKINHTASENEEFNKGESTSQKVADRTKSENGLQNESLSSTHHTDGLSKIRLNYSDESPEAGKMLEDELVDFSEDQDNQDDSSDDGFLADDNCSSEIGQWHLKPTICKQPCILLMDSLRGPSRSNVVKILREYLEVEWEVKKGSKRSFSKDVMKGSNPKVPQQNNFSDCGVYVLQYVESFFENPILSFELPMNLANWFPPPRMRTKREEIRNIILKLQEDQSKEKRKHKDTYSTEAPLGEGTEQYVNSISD
Platelet DG rel: inhibitors of platelet dense granule secretion, primary screen, cell-based, MLPCN, human platelets | human platelet-rich plasma, SFLLRN dense granule ATP release, luminescence | inhibition, %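 (compounds screened at 7.5 µM in platelet-rich plasma)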 | 300,000 tested, 0.22% active;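 active = mean replicate score, as percent of positive control, at or above 50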
SENP8 block-1: human SENP8 protease inhibitors, primary screen, biochemical, fluorescence, Nedd8 protein substrate, uHTS; inhibition, % at 20 µM; Sentrin-specific protease 8 (Homo sapiens), Q96LD8; recombinant SENP8; 360,000 tested, 0.64% active; in the data active = inhibition mostly above about 40%, no sharp cut-off; inactive = mostly below about 27%
SENP8 block-2: SENP8 protease inhibitors, primary screen, biochemical, luminescence; Sentrin-specific protease 8 (Homo sapiens), Q96LD8; purified SENP8, Z-RLRGG-aminoluciferin cleavage; 330,000 tested, 1.2% active; inhibition, % at 10 µM; in the data active = inhibition above about 50%
SENP8 confirm: SENP8 protease inhibitors, retest, confirmation, biochemical, luminescence, single concentration | shares compounds with SENP7 block | Recombinant SENP8, Z-RLRGG-aminoluciferin luminescence, 60 min | inhibition, % at 12.5 µM | 6,200 tested, 40% active | AID 488912, 2010;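 active = mean inhibition across replicates above about 50%, limit read from the data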
SENP6 conf: SENP6 protease inhibitors, confirmation, biochemical, luminescence, single concentration; shares compounds with SENP7 block; recombinant SENP6, Z-RLRGG-aminoluciferin luminescence; inhibition, % at 12.5 µM; 6,200 tested, 58% active; AID 488915, 2010
SENP7 confirm: SENP7 protease inhibitors, retest, confirmation, biochemical, luminescence, single concentration | shares compounds with SENP7 block | recombinant SENP7, Z-RLRGG-aminoluciferin luminescence, 40 min | inhibition, % at 12.5 µM | 6,200 tested, 69% active | AID 488917, 2010
Casp3 select: caspase-3 protease inhibitors, confirmation, selectivity assay for SENP inhibitor project, biochemical, single concentration; shares compounds with SENP7 block; purified caspase-3, Z-DEVD-aminoluciferin luminescence, 60 min; inhibition, % at 12.5 µM; 6,200 tested, 60% active;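 active = mean inhibition above about 50%, limit read from the data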;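 also: plate controls were enzyme with DMSO for no effect and wells without caspase-3 for full effect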
Luc interf: counter-screen for SENP inhibitors: luminescence interference; shares compounds with SENP7 block; Pre-incubated SENP8/Z-RLRGG-aminoluciferin, luciferase luminescence interference; inhibition, % at 12.5 µM; 6,200 tested, 39% active; AID 488919;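 active = mean inhibition above about 50% when retested at one dose, limit read from the data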;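 also: plate controls were DMSO wells with completed reaction for no effect and substrate without enzyme for full effect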
Starred values were filed as active, the others as inactive; . = not tested or not shown. Only some compounds are listed: those with a hit (about 2.4% of all), similar ones and a draw of the others.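 The calls were made as follows, unless noted: active = mean inhibition above about 50% in the one-dose retest (limit read from the data); inactive = the rest.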

SMILES | SENP7 block | SENP6 inh | Platelet DG rel | SENP8 block-1 | SENP8 block-2 | SENP8 confirm | SENP6 conf | SENP7 confirm | Casp3 select | Luc interf
O=C(/C=C\Nc1ccc2c(c1)OCO2)c1cccs1 | -4.0 | -14.2 | 30.5 | -2.4 | 93.9* | -7.3 | 99.8* | 103.7* | 97.9* | 34.9
CN(C)c1ccc(N=Nc2ccccc2Br)cc1 | 98.8* | 95.6* | 1.8 | 35.1 | 92.9* | 86.9* | 94.2* | 91.4* | 89.9* | 56.7*
O=C(Nc1ccc2ccccc2c1)c1ccccc1Cl | . | . | . | 14.5 | . | . | . | . | . | .
COC(=O)c1nn(-c2ccc(OC)cc2)c(=O)cc1Sc1ccc(C)cc1 | 2.2 | 23.0 | 1.2 | -6.5 | 5.1 | . | . | . | . | .
CC(=O)c1ccc(N=Nc2ccc(N(C)C)cc2)cc1 | 92.8* | 54.4* | 26.4 | 37.1 | 74.8* | 16.1 | 24.7 | 16.1 | 52.8* | 13.2
COc1ccc(OC)c(N/C(C)=C/C(=O)c2ccccc2)c1 | 2.0 | 7.0 | -2.1 | 25.7 | -5.6 | . | . | . | . | .
CN(C)c1ccc(-c2nc3ccccc3n2C)cc1 | 96.1* | 91.0* | 30.9 | -261.3 | 88.8* | 95.6* | 98.3* | 102.5* | 98.0* | 95.8*
Oc1ccccc1-c1n[nH]c(-c2ccccc2O)n1 | . | . | . | -84.9 | . | . | . | . | . | .
COc1ccc(N=C2c3ccccc3-c3ccc([N+](=O)[O-])cc32)cc1 | . | . | . | 36.8 | . | . | . | . | . | .
O=C(COC(=O)c1cccc(NC(=O)c2ccco2)c1)c1ccc(Br)cc1 | 72.1* | 70.3* | -0.1 | 6.9 | 23.8 | 8.3 | 60.6* | 77.9* | 36.7 | 32.8
COc1ccc2oc(=O)c(-c3nc(C)cs3)cc2c1 | 91.6* | 48.2 | . | -294.1 | 74.5* | -11.0 | 20.8 | 24.1 | 32.0 | 12.3
CCCCC[n+]1ccn(-c2nc3ccccc3nc2[N-]S(=O)(=O)c2ccc(C)cc2)c1 | 1.2 | 0.2 | 0.0 | -483.0 | 1.2 | . | . | . | . | .
S=C(Nc1ccc(Cl)cc1)Nc1cccc2cnccc12 | 61.7* | 92.0* | 12.5 | -156.2 | 84.8* | 9.4 | 56.3* | 28.0 | 7.2 | 6.1
C[C@H](CO)N1C[C@H](C)[C@@H](CN(C)C(=O)CN2CCOCC2)Oc2ncc(-c3cncnc3)cc2C1=O | . | . | . | 15.4 | . | . | . | . | . | .
O=C(O)c1cccc(C(=O)Cc2ccccc2)c1 | 43.4 | 74.6* | 8.8 | 28.7 | 55.5* | 62.6* | 60.1* | 87.7* | 91.5* | 73.8*
O=C(/C=C/c1c(F)cccc1Cl)Nc1cccnc1 | 90.1* | 86.9* | 5.3 | 14.3 | 82.6* | 28.5 | 84.8* | 98.5* | 86.9* | 43.8
COc1ccc(-c2c(-c3cc(OC)cc(OC)c3)n(C)c3ccc(Br)cc23)cc1 | -6.1 | -7.5 | . | -484.9 | 0.8 | . | . | . | . | .
C=CCn1c2ccccc2c(=O)c2cc(C#Cc3ccsc3)ccc21 | . | . | 6.5 | . | . | . | . | . | . | .
CCN1C(=O)c2cccc3c(NC(=O)C4CCCCC4)ccc1c23 | 72.3* | -6.0 | 7.9 | 11.2 | -0.3 | -8.1 | -2.5 | -5.3 | -4.8 | -5.9
